Assay results from PubChem BioAssay AID1159580 (chemical genetic matrix, 2015).
Several values for one entry are separate records, joined by “and”; a condition that tells them apart may be missing. Identical values can stand only once. Screen size: about 5,500 compounds; about 2,000 (36%) were called active. Not shown: some 18% with an inconclusive outcome. No stated cut-off is given here; in the data, active means normalized growth mostly below about 0.91 (no sharp cut-off); inconclusive means no clear call, values can overlap the other calls; inactive means mostly above about 0.92. The list shows a part of the results.

Assay: chemical genetic growth profiling, strain panel (AID 1159580);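 further: tested at 20 µM; growth read once vehicle control cultures reached saturation at 30 °C; 1 = growth at the plate median or of vehicle wells; lower values mean less growth of the strain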
Details: growth OD

Measured: normalized growth

O=c1oc2ccccc2cc1[N+](=O)[O-]
active: S. cerevisiae deletion strains, locus YAL013W, strain DEP1, active compounds read low 0.0574 | S. cerevisiae deletion strains, locus YBR229C, strain ROT2, active compounds read low 0.0595 | S. cerevisiae deletion strains, locus YCL061C, strain MRC1, active compounds read low 0.0567 | S. cerevisiae deletion strains, locus YDL101C, strain DUN1, active compounds read low 0.0763 | S. cerevisiae deletion strains, locus YDL134C, strain PPH21, active compounds read low 0.049 | S. cerevisiae deletion strains, locus YDR150W, strain NUM1, active compounds read low 0.0585 | S. cerevisiae deletion strains, locus YEL061C, strain CIN8, active compounds read low 0.0579 | S. cerevisiae deletion strains, locus YGR052W, strain FMP48, active compounds read low 0.114 | S. cerevisiae deletion strains, locus YGR078C, strain PAC10, active compounds read low 0.0524 | S. cerevisiae deletion strains, locus YGR229C, strain SMI1, active compounds read low 0.0596 | S. cerevisiae deletion strains, locus YHR030C, strain SLT2, active compounds read low 0.0818 and 0.0892 | S. cerevisiae deletion strains, locus YHR079C, strain IRE1, active compounds read low 0.106 | S. cerevisiae deletion strains, locus YHR082C, strain KSP1, active compounds read low 0.105 | S. cerevisiae deletion strains, locus YHR087W, strain rtc3, active compounds read low 0.0624 | S. cerevisiae deletion strains, locus YJL095W, strain BCK1, active compounds read low 0.104 | S. cerevisiae deletion strains, locus YJR043C, strain POL32, active compounds read low 0.0547 | S. cerevisiae deletion strains, locus YJR066W, strain TOR1, active compounds read low 0.102 | S. cerevisiae deletion strains, locus YJR075W, strain HOC1, active compounds read low 0.0787 | S. cerevisiae deletion strains, locus YKL171W, strain NNK1, active compounds read low 0.106 | S. cerevisiae deletion strains, locus YKL190W, strain CNB1, active compounds read low 0.0491 | S. cerevisiae deletion strains, locus YKL203C, strain TOR2, active compounds read low 0.0901 | S. cerevisiae deletion strains, locus YLR039C, strain RIC1, active compounds read low 0.0723 | S. cerevisiae deletion strains, locus YLR058C, strain SHM2 (second series), active compounds read low 0.0528 | S. cerevisiae deletion strains, locus YLR085C, strain ARP6, active compounds read low 0.071 | S. cerevisiae deletion strains, locus YLR113W, strain HOG1, active compounds read low 0.137 | S. cerevisiae deletion strains, locus YLR262C, strain YPT6, active compounds read low 0.0758 | S. cerevisiae deletion strains, locus YML094W, strain GIM5, active compounds read low 0.0733 | S. cerevisiae deletion strains, locus YMR219W, strain ESC1, active compounds read low 0.0518 | S. cerevisiae deletion strains, locus YMR263W, strain SAP30, active compounds read low 0.0584 | S. cerevisiae deletion strains, locus YNL153C, strain GIM3, active compounds read low 0.057 | S. cerevisiae deletion strains, locus YNL183C, strain NPR1, active compounds read low 0.119 | S. cerevisiae deletion strains, locus YNL207W, strain RIO2, active compounds read low 0.0939 | S. cerevisiae deletion strains, locus YNL298W, strain CLA4 (second series), active compounds read low 0.0711 | S. cerevisiae deletion strains, locus YNL322C, strain KRE1, active compounds read low 0.0611 | S. cerevisiae deletion strains, locus YNR030W, strain Alg12, active compounds read low 0.0702 | S. cerevisiae deletion strains, locus YOL006C, strain TOP1, active compounds read low 0.0751 | S. cerevisiae deletion strains, locus YOR119C, strain RIO1, active compounds read low 0.0989 | S. cerevisiae deletion strains, locus YOR231W, strain MKK1, active compounds read low 0.106 | S. cerevisiae deletion strains, locus YPL055C, strain LGE1, active compounds read low 0.0749 | S. cerevisiae deletion strains, locus YPL241C, strain CIN2, active compounds read low 0.0745 | S. cerevisiae deletion strains, locus YPL256C, strain CLN2, active compounds read low 0.0976 | S. cerevisiae deletion strains, locus YPR135W, strain CTF4, active compounds read low 0.155 | S. cerevisiae strains, strain wild type, active compounds read low 0.0506
